Among all 1,900 compounds or so, about 85 (4%) were called active. Rule as the data show it: active = inhibition above about 40%; inactive = the rest. Only a sample is shown.

The target of this assay is 72 kDa type IV collagenase (Homo sapiens) (UniProt P08253). Briefly: MMP-2 enzyme inhibition, confirmation, counter-screen for RPN11 inhibitor project, biochemical, fluorescence, single concentration (AID 602330).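 Also: human MMP-2 activated beforehand with APMA.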 The note with it: recombinant MMP-2, FRET peptide cleavage fluorescence; at 20 µM; active compounds read high. (Counterscreens check selectivity or assay interference.)
72 kDa type IV collagenase (Homo sapiens), sequence (P08253 whole entry, looked up): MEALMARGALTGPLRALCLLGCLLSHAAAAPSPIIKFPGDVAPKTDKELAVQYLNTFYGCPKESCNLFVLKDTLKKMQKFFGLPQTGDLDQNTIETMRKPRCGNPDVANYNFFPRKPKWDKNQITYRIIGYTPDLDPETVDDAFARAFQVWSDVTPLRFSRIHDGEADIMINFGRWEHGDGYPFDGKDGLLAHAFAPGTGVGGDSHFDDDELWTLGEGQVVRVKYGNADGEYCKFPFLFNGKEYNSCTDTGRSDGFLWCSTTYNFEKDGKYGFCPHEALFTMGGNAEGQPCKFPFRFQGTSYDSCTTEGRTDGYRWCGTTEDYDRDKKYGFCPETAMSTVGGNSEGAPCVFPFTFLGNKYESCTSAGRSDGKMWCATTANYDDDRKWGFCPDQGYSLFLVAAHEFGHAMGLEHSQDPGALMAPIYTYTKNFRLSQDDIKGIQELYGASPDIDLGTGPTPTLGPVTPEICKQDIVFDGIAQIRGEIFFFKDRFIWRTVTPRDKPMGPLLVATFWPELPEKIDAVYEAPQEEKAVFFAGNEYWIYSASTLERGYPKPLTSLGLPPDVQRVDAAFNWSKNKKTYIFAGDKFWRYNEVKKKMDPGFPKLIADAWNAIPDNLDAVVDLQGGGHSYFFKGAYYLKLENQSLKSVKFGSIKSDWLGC
Usually inhibition stands for the change of the read-out against control, counted positive when it falls. With `CCCS(=O)(=O)N1CCCC(C(=O)NCc2ccco2)C1` (stereo not given), the inhibition is -7.67% (inactive).
On to `CCc1ccc(NC(=O)CS(=O)CC(=O)NCCCc2ccccc2)cc1` (stereo not given), for which the inhibition is -2.62% (inactive).
The value for `COc1ccc(Cl)cc1NC(=O)CCS(=O)(=O)c1ccc(Br)cc1` was -0.68% (inactive).
For `CCC/C=C(\CCC)C(NC(=O)Cc1ccccc1)c1ccc(C(=O)OC)cc1` (stereo not given), the inhibition is -6.21% (inactive).
Regarding `CCOc1cc(/C=C2\SC(N3CCCCC3)=NC2=O)ccc1O`, the inhibition is -18.1% (inactive).
Next, `CS(=O)(=O)c1ccc2c(c1)SC1=NC(=O)/C(=C/c3ccco3)C(=N)N12`: 13% (inactive); `CC(C)(C)NC(=O)CSC(=Nc1ccccc1F)NC#N`: -28.4% (inactive); `Nc1nonc1-n1nnc(C(=O)N/N=C/c2cc(Br)ccc2O)c1CSC1=NCCS1`: -8.38% (inactive).
`CCCCCCCCCCOC(=O)Cn1c(COc2cccc(OC)c2)[n+](C)c2ccccc21`: the inhibition is -10.1% (inactive).
Next, `CCOC(=O)N1CCC(NC(=O)C(NS(=O)(=O)c2ccc3c(c2)CCN3C(=O)CC)C(C)C)CC1` (stereo not given): -20.7% (inactive).
For the molecule `COc1ccc(CC(=O)Nc2ccc(-c3nnc(-c4ccc(C)cc4)o3)cc2)cc1`, the inhibition was -21.6% (inactive).
Next, `CCOc1cc(/C=C2\SC(N3CCCC(C)C3)=NC2=O)ccc1O` (stereo not given): -18.9% (inactive); `COc1cccc(/C=C(/CC(=O)Nc2ccc(N3CCOCC3)cc2)c2nc3ccccc3s2)c1`: 30.2% (inactive).
For `NC(N)=N/N=C/c1ccc(OCc2ccc(Cl)cc2Cl)cc1`, the inhibition was 9.75% (inactive).
Next, `CC(C)Cn1c(CCC(=O)O)ccc1-c1cccs1`: -47.9% (inactive); `N#Cc1c(-c2cccs2)nc(SCC(=O)c2ccc(Br)cc2)[nH]c1=O`: 47% (active).
`C=CCn1c(SCC(=O)NCc2ccccc2)nnc1-c1cc(Br)ccc1O`: the inhibition was -13% (inactive).
Next, `CN(C)c1ccc(-n2cccc2/C=C2/SC(=Nc3ccc(F)cc3)NC2=O)cc1`: 11.2% (inactive); `Cc1nc2ccccc2n1C(=O)N1CCOCC1`: -8.73% (inactive); `O=C(OCc1cc2ccccc2[nH]c1=O)c1cccnc1`: -65.4% (inactive).
Next, `CCCOc1ccc(Cn2c(O)cc(=O)[nH]c2=O)cc1`: -16.6% (inactive); `C=CC1=C(C(=O)O)N2C(=O)[C@@H](NC(=O)/C(=N/OCC(=O)O)c3csc(N)n3)[C@H]2SC1`: 35.4% (inactive); `O=C(CCS(=O)(=O)c1cccc2nonc12)NCCc1ccccc1Cl`: -10.6% (inactive).
As for `Cc1ccc(NC(=O)c2c(NC(=O)CCC(=O)O)sc3c2CCCCC3)cc1`, the inhibition is 20.7% (inactive).
The value for `Oc1c(CN2CCCC2)cc(COCc2ccccc2)c2cccnc12` was 14.7% (inactive).
Turning to `O=C(CSc1cccc2cccnc12)N/N=C/c1cccnc1`, the inhibition was -15.4% (inactive).
In the case of `CCOc1ccc(-n2c(O)c(/C=N/Nc3nnc(C)c(=O)[nH]3)c3ccccc3c2=O)cc1`, the inhibition is -6.64% (inactive).
Next, `CCOc1ccc(NC(=O)c2ccc(NC(=O)COC(=O)c3ccc(NC(=O)CC#N)cc3)cc2)cc1`: 10.8% (inactive).
In the case of `C=CC[n+]1c(-c2ccc(C)cc2)csc1NNC(=O)Nc1ccccc1`, the inhibition is 26% (inactive).
For the molecule `Cc1cc(/C=N/Nc2ccc([N+](=O)[O-])cn2)c(C)n1-c1cccc(C(=O)O)c1`, the inhibition is -54.4% (inactive).
The value for `COc1ccc2[nH]c(=O)c(-c3noc(-c4ccc(F)cc4)n3)cc2c1` was -20.1% (inactive).
The value for `Cc1cc(/C=C2/SC(=O)N(CC(=O)N3CCCC3)C2=O)ccc1N1CCOCC1` was -23% (inactive).
Consider `COc1ccc(NC(=O)Cn2c(-c3ccc(OC)cc3)cn(-c3ccc(C)cc3)c2=O)cc1`, for which the inhibition was -12.7% (inactive).
Next, `Cc1c(NC(=O)CSc2cccc3cccnc23)c(=O)n(-c2ccccc2)n1C`: -0.79% (inactive); `COc1cccc(-c2nn(-c3ccccc3)cc2/C=C(\C#N)C(=O)NCCCn2ccnc2)c1`: -13.9% (inactive).
Turning to `COc1ccc(-n2c(SCC(=O)Nc3sc4c(c3C#N)CCCC4)nnc2-c2ccc(O)cc2)cc1`, the inhibition was -2.87% (inactive).
For the molecule `Cc1ccc(NC(=O)CN2CCc3ccccc3C2)cc1`, the inhibition was -29.5% (inactive).
The value for `CCN1CCCC1CNC(=O)c1cc2c(=O)n(C)c3ccccc3c2n1C` (stereo not given) was 5.3% (inactive); that for `CC(C)Oc1ccc(/C=C(\NC(=O)/C=C/c2ccco2)C(=O)NCCc2nc3ccccc3[nH]2)cc1` was -12% (inactive).
Next, `COc1cc(/C=C2/SC(=S)N(Cc3ccccc3)C2=O)cc(OC)c1O`: -7.17% (inactive); `CC(=O)/C(=N\Nc1ccc(Cl)cc1Cl)Sc1cccc2cccnc12`: -27.9% (inactive); `Cc1ccc(Nc2ccccc2N)cc1`: -13.4% (inactive).
For the molecule `CCOc1ccc(-n2c(O)c(/C=N/c3ccnn3Cc3ccncc3)c3ccccc3c2=O)cc1`, the inhibition was 1.46% (inactive).
Next, `O=C(CSc1nc2ccccc2c(=O)[nH]1)Nc1nc(-c2ccc(Br)cc2)cs1`: 51.9% (active); `CN=c1scc(-c2cc(OC)ccc2OC)n1/N=C/c1c(C)[nH]c2ccccc12`: 22.9% (inactive).
The value for `Cc1ccc2cc(C#N)c(NCCNC(=S)NCCCN3CCOCC3)nc2c1` was -15% (inactive); that for `C=CCn1c(=S)[nH]c2scc(-c3ccco3)c2c1=O` was 40.5% (active); that for `Cc1c(N=Nc2ccc(N(C)C)cc2)c(=O)n(-c2ccccc2)n1C` was -25.6% (inactive).
Consider `COC1=C/C(=C/c2c(N)n3nc(CC(=O)N4CCOCC4)sc3nc2=O)C=CC1=O`, for which the inhibition was 12% (inactive).
Next, `CCN(CC)C(=O)CSc1nc2ccccc2n1CC(=O)N1CCN(c2ccccc2OC)CC1`: 8.93% (inactive); `Cc1nc2ccccc2nc(=O)c1NNc1ccc([N+](=O)[O-])cc1`: -26.6% (inactive); `Cc1ccc(-c2nnc(-c3ccc(NC(=O)c4cccs4)cc3)o2)cc1`: -49.7% (inactive).
Next, `COc1cccc(NC(=O)C(C)Oc2ccccc2)c1` (stereo not given): -39.6% (inactive).
Next, `N#Cc1ccc(C(=O)Nc2cccc3cccnc23)c(F)c1`: -11% (inactive); `CC(C)CC1C(=O)N(Cc2cn(Cc3ccco3)nn2)CCS(=O)(=O)N1Cc1ccc(-c2ccc(Cl)c(Cl)c2)cc1` (stereo not given): -38.5% (inactive); `COC(=O)c1ccc(OCC(=O)NC(C)(C)C)cc1`: 6.02% (inactive).
Consider `Cc1cc(OCC(=O)Nc2nccs2)c2c(C)c(C)c(=O)oc2c1`, for which the inhibition is 0.79% (inactive).
In the case of `Cc1sc2nc(COC(=O)C(NC(=O)c3ccc(Cl)cc3Cl)C(C)C)[nH]c(=O)c2c1C` (stereo not given), the inhibition was -38.9% (inactive).
Regarding `CN(C)CCOC1c2ccccc2-c2ccccc21`, the inhibition is -31.6% (inactive).
`Oc1ccc(/C=N/Nc2nc(-c3ccccc3F)nc3ccccc23)c(O)c1`: the inhibition was -56.3% (inactive).
For the molecule `COc1ccc(CNC(=O)c2nnn(CC(=O)Nc3cc(C)cc(C)c3)c2N)cc1`, the inhibition was 5.49% (inactive).
For the molecule `CCc1ccc(-c2cc(C(=O)NCc3ccco3)c3ccccc3n2)s1`, the inhibition was -10.6% (inactive).
Turning to `CSC1=N/C(=C\C=C\c2cccs2)C(=O)S1`, the inhibition was 10% (inactive).
As for `CC(=O)c1sc(N/N=C/c2ccc(C(C)C)cc2)nc1C`, the inhibition is 20.1% (inactive).
Consider `Cc1oc2c(C)c3oc(=O)c(CC(=O)N[C@@H](CC(C)C)C(=O)N[C@@H](Cc4ccccc4)C(=O)O)c(C)c3cc2c1C`, for which the inhibition is -12.8% (inactive).
The value for `O=C(O)c1ccc(NN=CC2=C(N3CCOCC3)/C(=C/c3ccccc3)CC2)cc1` was -0.54% (inactive); that for `CCC(C)Cn1c(O)cc2nn(-c3nc4ccccc4s3)c(=O)c-2c1C` (stereo not given) was -2.01% (inactive); that for `CCCCCCSc1ccc([C@@H]2[C@H]3C(=O)N(CC)C(=O)[C@H]3[C@]3(C(=O)OC)CCCCN23)cc1` was -13.2% (inactive).
For `CC1CCN(c2ccc3c(c2)S(=O)(=O)c2cc(C(=O)O)ccc2C3=O)CC1`, the inhibition was -51.3% (inactive).
On to `O=C(COc1cccc(F)c1)Oc1ccc(C(=O)c2ccccc2)cc1`, for which the inhibition was 8.62% (inactive).
Next, `Cc1nc2ccc(C(=O)N3CCSCC3)cc2s1`: -42.3% (inactive).
The value for `CC(=O)Nc1ccccc1Sc1ccc2c3c(cccc13)C(=O)N(c1ccc(C)cc1)C2=O` was -23% (inactive); that for `CCNCc1cc2cc(C)ccc2[nH]c1=O` was -21.9% (inactive); that for `O=C1NC(=O)C2C1C(c1ccc([N+](=O)[O-])cc1)=NN2Cc1ccccc1` (stereo not given) was -11.1% (inactive).
Next, `Cc1cccc(OCc2nnc(SCc3nc4cc(C(F)(F)F)ccc4c(=O)[nH]3)o2)c1`: 18.2% (inactive).
For the molecule `Cc1ccc(Nc2nc(Cl)c(C=O)s2)cc1`, the inhibition is -10.8% (inactive).
The value for `CCN1CCN(c2cc3nc(C)n(Cc4ccccc4)c(=O)c3cc2NC(=O)c2ccccc2F)CC1` was -12.5% (inactive); that for `C/C(=N/Nc1nc(-c2ccccc2)c(CC(=O)O)s1)c1ccccc1` was 4.1% (inactive); that for `Cc1ccc(N=Cc2c(O)cc(C)oc2=O)c(C)c1` was -22.6% (inactive).
The value for `O=C(Nc1ccc(-c2nnc(-c3ccccc3)o2)cc1)c1ccc(Br)o1` was 35.4% (inactive).

The record behind these values is PubChem BioAssay AID602330 (Sanford-Burnham Center for Chemical Genomics, 2012).
